High-throughput results from PubChem BioAssay.
Only some compounds are listed: those with a hit (about 7.6% of all), similar ones and a draw of the others.
Gal4-VP16 FLuc: inhibits Gal4-VP16 luciferase reporter, ROR gamma counter-screen. Drosophila S2 Gal4-VP16 UAS-luciferase, luminescence, 20 h. Potency, µM (doses to about 53.6 µM), for the others: at the top dose activity, negative = inhibition, actives largely listed as inhibitors. 310,000 tested, 3.5% active;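 further: Gal4-VP16 expression switched on by copper sulfate through the metallothionein promoter; potency means the concentration at half of the fitted maximal effect; on the % scale 0 is the no-effect control and ±100 the full control effect; nearly all actives have a fitted effect of over 50% in size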
p53 reactivator: mutant p53 re-activation in reporter cells. H1299 p53-A138V BP100-luciferase reporter, luminescence, 24 h. Potency, µM (highest dose often 92.2 µM), without a hit: top-dose activity change, positive = activation, hits mostly activators. 320,000 tested, 0.063% active. AID 504706; further: potency means the concentration at half of the fitted maximal effect; % of control where 0% means no effect; nearly all actives have a fitted effect of over 45% in size
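H1299 (p53-null), stable ts p53-A138V + BP100-Luc; 1000 cells/well, Opti-MEM/10% FBS; cpd 4 pt, 1:5; 24 h, 37 deg C, 5% CO2; detection reagent 10 min RT; luminescence.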
ELG1 DNA repair: ELG1-dependent DNA repair inhibition. Potency, µM (top dose mostly 46.1 µM), for inactives: at the top dose activity change, negative = inhibition, most hits filed as inhibitors. HEK293T ELG1-luciferase reporter, luminescence, 16 h; DNA damage induced by 5-fluorouridine. 330,000 tested, 2.3% active. AID 504467; further: potency means the concentration at half of the fitted maximal effect; on the % scale 0 is the no-effect control and ±100 the full control effect; nearly all actives have a fitted effect of over 55% in size
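Overnight (16 hr) co-exposure of 2,000 cells/well to 5-fluorouridine and compound at 37 °C preceded detection. Luciferase was quantified via ONE-Glo luminescence; loss of signal denotes inhibition.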
Giardia killer: kills Giardia lamblia; Giardia lamblia trophozoite viability; activity change, % at 7.66 µM, hits read low; 340,000 tested, 0.15% active; in the data active means activity change below about -80%; inconclusive means between about -30% and that limit;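 further: parasites exposed to compound for two days anaerobically before the ATP read; on the % scale 0 is the no-effect control and ±100 the full control effect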
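Anaerobic 48 hrs incubation at 37 deg C of 100 trophozoites/well with test compounds; ATPLite 1-Step luminescence, 15-30 min RT, reports cellular ATP as viability.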
RORgamma inh: inhibitors of mouse ROR gamma transcriptional activity. Drosophila S2 Gal4-RORgamma UAS-luciferase reporter, 20 h. Potency, µM (doses to about 53.6 µM), inactives show top-dose activity change, negative = inhibition, most hits filed as inhibitors. 310,000 tested, 5.4% active; further: potency means the concentration at half of the fitted maximal effect; on the % scale 0 is the no-effect control and ±100 the full control effect; nearly all actives have a fitted effect of over 60% in size
Target sequence (P51450 whole entry, looked up, the tested form may be a part): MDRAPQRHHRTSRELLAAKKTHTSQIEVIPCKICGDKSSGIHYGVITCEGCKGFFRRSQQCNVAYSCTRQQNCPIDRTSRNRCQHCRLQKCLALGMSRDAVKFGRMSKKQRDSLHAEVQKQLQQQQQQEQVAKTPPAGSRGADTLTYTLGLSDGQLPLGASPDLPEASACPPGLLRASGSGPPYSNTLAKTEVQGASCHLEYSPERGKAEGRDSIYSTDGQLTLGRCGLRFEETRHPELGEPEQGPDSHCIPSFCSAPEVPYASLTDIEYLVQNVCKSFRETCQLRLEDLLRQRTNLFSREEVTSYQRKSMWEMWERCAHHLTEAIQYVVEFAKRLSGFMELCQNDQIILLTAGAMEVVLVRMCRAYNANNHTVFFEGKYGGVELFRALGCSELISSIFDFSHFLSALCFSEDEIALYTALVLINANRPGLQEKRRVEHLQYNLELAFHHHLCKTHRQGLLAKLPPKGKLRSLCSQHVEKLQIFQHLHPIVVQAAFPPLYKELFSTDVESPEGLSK
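Luminescence from a UAS-regulated Photinus luciferase reporter in stably transfected Drosophila Schneider cells is measured; decreased signal marks ROR gamma inhibition. Fusion expression is induced by 700 uM copper sulfate for 20 hr.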
BRCA1 expr act: increases BRCA1 expression. MCF7-BRCA1-FFLuc reporter, luminescence, 48 h; response scale: scaled: vehicle 0%, 10 µM genistein 100%. AID 624202. 380,000 tested, 1.1% active. Potency, µM (highest dose often 46.1 µM), for the others: top-dose activation, hits mostly activators; further: potency means the concentration at half of the fitted maximal effect; nearly all actives have a fitted effect of over 80% in size
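Reporter cells (MCF7, BRCA1 promoter-firefly luciferase) received library compounds across a concentration series for 48 h. End-point luminescence was measured and concentration-effect curves derived after normalization.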
* hit, by the source's call; ? = inconclusive; nt = no result shown; [ ] = another dose, or the depositor's remark. Unless noted, the call rests on the fitted dose curve; in most records, active means well fitted curve in the direction sought with a large enough effect; inconclusive means small, poorly fitted or top-dose-only effect, or another doubt; inactive means no such curve, though single readings can be large; an effect the other way counts as inactive or inconclusive.

SMILES	Gal4-VP16 FLuc	p53 reactivator	ELG1 DNA repair	Giardia killer	RORgamma inh	BRCA1 expr act
Cn1cc(CNC(=O)c2cc(COc3ccc4c(c3)CCCC4)on2)cn1	-7%	-11%	-27%	6	?	-22%
CCN1CCN(Cc2ccccc2NC(=O)Nc2ccc(C)cc2)CC1	19%	31%	?	-2	19%	6.3µM*
COCCOC(=O)c1c(NC(=O)CN2CCCc3ccccc32)sc(C(N)=O)c1C	0%	-6%	7.3µM*	-7	?	-42%
CCc1nnc(NC(=O)C(NC(=O)c2ccccc2Cl)C(C)C)s1 (stereo not drawn)	2%	-1%	5%	4	-7%	-26%
N#C/C(=C/C=C/c1ccccc1)C(=O)Nc1ccccc1	3%	21%	5.8µM*	-6	-7%	6%
Nc1nc2ccccc2n1C(=O)CCc1ccccc1	19%	19%	?	-17	16%	-36%
COc1cc2c3nnc(-c4ccc(F)cc4)c-3cn(Cc3ccccc3F)c2cc1OC	5µM*	?	?	-6	6.3µM*	-2%
Cc1cc(=S)nc(-c2ccccn2)[nH]1	?	-2%	?	?	0.79µM*	-36%
O=C(Nc1ccccc1)OCCOc1cccc(Br)c1	2%	nt	2%	-15	28%	14%
CN(C)c1ccc(-c2nc3ccccc3c(=O)[nH]2)cc1	?	5%	?	?	5.6µM*	-49%
Cc1nnc(NC(=O)c2ccc3ccccc3n2)s1	7.1µM*	?	?	-27	2.8µM*	37%
CCCCNC(=S)NNC(=O)c1ccncc1	-3%	4%	-4%	-13	?	-2%
O=C(C1CCN(S(=O)(=O)Cc2ccccc2)CC1)N1CCN(c2ncccn2)CC1	-5%	-1%	-1%	5	-1%	-21%
O=C(c1ccccc1)c1cc2ccccc2o1	4%	?	?	-2	15%	10µM*
O=C(COc1cccc2cccnc12)N/N=C/c1ccc(O)cc1	-3%	?	15%	-2	16%	-20%
Cc1ccc(-c2cc(C(=O)N/N=C/c3ccoc3)c3ccccc3n2)cc1	10µM*	5%	-10%	-24	7.1µM*	1%
Cc1onc(-c2ccccc2)c1C(=O)N1CCN(c2ncccn2)CC1	10%	-2%	-2%	0	-20%	1%
Cc1ccc(/C=N/n2c(-c3ccc(Cl)cc3)n[nH]c2=S)s1	-30%	-2%	?	-18	1.4µM*	-5%
Cc1ccc(C)c(CSc2ccc3nnc(-c4ccccn4)n3n2)c1	-14%	-7%	?	17	-12%	-30%
O=C(Nc1cc(Cl)ccc1N1CCOCC1)c1ccc(Br)o1	?	16%	?	3	?	-17%
Cc1ccsc1/C=N/NC(=O)c1sccc1C	?	?	?	-5	7.9µM*	18%
CCNC(=O)[C@H]1O[C@H](n2cnc3c(N)nc(NCCc4ccc(CCC(=O)O)cc4)nc32)[C@@H](O)[C@@H]1O	3%	nt	nt	nt	1%	nt
Cc1cc(N2CC(C(=O)O)CC2=O)ccc1Br (stereo not drawn)	5%	3%	4%	-1	6%	-6%
CC(C)(C)c1ccc(C(=O)NC(=S)NNC(=O)COc2ccccc2)cc1	2.8µM*	?	?	-4	2.5µM*	88%
Cc1cc(Cl)ccc1NC(=S)NCc1ccccc1Cl	4µM*	15%	1%	17	5µM*	-14%
CCOC(=O)c1ccccc1NC(=O)c1cn(-c2ccc(OC)cc2)c(=O)c2ccccc12	-11%	-22%	6.5µM*	-7	?	-73%
CC(C)[C@@H]1CC[C@@H](C)c2c(-c3ccccc3)n[nH]c21	?	2%	9%	-2	16µM*	-39%
Cc1ccc(NC(=O)c2cc3c(s2)CCC3)cc1S(=O)(=O)N1CCOCC1	-10%	-2%	23µM*	23	?	-14%[1.84 µM]
